Several values for one entry are separate records, joined by “and”; a condition that tells them apart may be missing. Identical values can stand only once. About 5,700 (36%) of roughly 16,000 compounds were called active. Another 24% or so got no clear call; they are omitted. Calls follow the shape of the dose curve; as a rule, active = well fitted curve in the direction sought with a large enough effect; inconclusive = small, poorly fitted or top-dose-only effect, or effect the other way; inactive = no such curve, though single readings can be large or run the other way. The list shows a part of the results.
target: Cytochrome P450 1A2 (Homo sapiens) (UniProt P05177); experiment: Cytochrome panel assay with activity outcomes; conditions: recombinant CYP, pro-luciferin dealkylation, luminescence, p450-cyp1a2; series mostly up to 57.1 µM
Sequence (P05177 whole entry, looked up): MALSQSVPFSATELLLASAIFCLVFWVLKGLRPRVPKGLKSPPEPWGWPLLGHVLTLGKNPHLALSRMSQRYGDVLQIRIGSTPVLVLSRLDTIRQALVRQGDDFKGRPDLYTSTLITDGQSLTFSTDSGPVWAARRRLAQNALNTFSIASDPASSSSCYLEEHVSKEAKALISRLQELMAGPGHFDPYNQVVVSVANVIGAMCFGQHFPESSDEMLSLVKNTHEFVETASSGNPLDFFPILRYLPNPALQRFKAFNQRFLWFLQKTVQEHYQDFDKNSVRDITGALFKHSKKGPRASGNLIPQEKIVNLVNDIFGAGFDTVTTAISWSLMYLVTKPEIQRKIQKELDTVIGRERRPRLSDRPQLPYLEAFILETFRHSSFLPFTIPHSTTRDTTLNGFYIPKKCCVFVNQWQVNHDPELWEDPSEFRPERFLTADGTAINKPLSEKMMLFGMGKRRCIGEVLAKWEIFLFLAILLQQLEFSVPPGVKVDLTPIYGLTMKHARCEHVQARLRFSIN
% is scaled to controls: 0 for no effect and ±100 for the full control effect.

Row | SMILES | AC50 | activity, negative = inhibition
1 | O=S(=O)(c1ccccc1)N1CCC2(CC1)CN(Cc1nccs1)C2 | inactive | –
2 | Cc1ccc(S(=O)(=O)CC(O)CN2CCCC2=O)cc1 (configuration not stated) | inactive | –
3 | C[C@H](NC[C@H](O)CP(=O)(O)CC1CCCCC1)c1ccc(Cl)c(Cl)c1 | 39.8 µM (active) | –
4 | CCSC1=C(C#N)C2(CCCCC2)C(C#N)=C(N)N1 | 12.6 µM (active) | –
5 | CC(C)NC(=O)CSc1nnc(C2CC2)n1-c1ccccc1 | inactive | –
6 | Clc1ccc(C(c2ccc(Cl)cc2)n2cc[n+](C[C@@H](OCc3ccc(Cl)cc3Cl)c3ccc(Cl)cc3Cl)c2)cc1 | 31.6 µM (active) | –
7 | Cn1cccc1C(=O)N1CCC[C@@]2(CCN(Cc3ccc(C#N)cc3)C2)C1 | inactive | –
8 | Nc1ccc(-c2nc3c(Cl)c(N)ccc3[nH]2)cc1 | 0.794 µM (active) | –
9 | NCCC(=O)NCCc1cnc[nH]1 | inactive | –
10 | O=C(c1ccccc1)c1nn(-c2ccccc2)c(=O)cc1C(F)(F)F | 0.501 µM (active) | –
11 | Cc1ccc(N=Nc2c(N)n(-c3ccccc3)[nH]c2=O)cc1 | 2.82 µM (active) | –
12 | O=C(CCNC(=O)Cn1ccc2ccccc2c1=O)NCCCN1CCN(c2ccc(F)cc2)CC1 | inactive | –
13 | O=c1nc2ccccc2c2n1CC(CN1CCN(c3cccc(Cl)c3)CC1)N2 (configuration not stated) | inactive | –
14 | C1=C(CN2CCOCC2)COc2c1cccc2OC[C@@H]1CNCCO1 | 12.6 µM (active) | –
15 | COc1cc(/C=C/C(=O)O)cc(S(=O)(=O)NCCCO)c1OC | inactive | –
16 | COCCN=C1Sc2nc3c(C)cccc3cc2CN1Cc1ccco1 | 0.631 µM (active) | –
17 | O=S(=O)(/N=C(\Sc1ccccc1)c1ccccc1)c1ccc(Cl)cc1 | 8.91 µM (active) | –
18 | CSc1nsc(SC)c1C(=O)Nc1ccc(C)cc1 | 7.08 µM (active) | –
19 | CCOc1ccc(C(CC(=O)O)NC(=O)COc2ccccc2)cc1 (configuration not stated) | inactive | –
20 | COc1ccc(OC(=O)c2ccncc2)cc1 | 6.31 µM (active) | –
21 | O=C1NCC2(CCN(CCc3ccccc3)CC2)O1 | inactive | –
22 | O=C(CN1C(=O)c2cccc3cccc(c23)C1=O)N1CCCCCC1 | 14.1 µM (active) | –
23 | O=C(Oc1ccccc1)N1CCC2(CC1)CCN(c1ccccc1)CC2 | inactive | –

Row | SMILES | AC50 | activity, negative = inhibition
24 | Clc1ccccc1-c1cc(NCc2cccnc2)ncn1 | 3.16 µM (active) | –
25 | c1ccc(CNc2ccnc(-c3ccc4c(c3)OCO4)n2)cc1 | 0.398 µM (active) | –
26 | CN(CC(=O)O)CC(=O)O | – | -5.93% [at 2.29 µM] (inactive)
27 | Oc1cc2c(cc1O)[C@H](c1ccccc1)CNCC2 | inactive | –
28 | Cc1ccc(C(=O)Nc2cccc(-c3cnc4ccccc4n3)c2)cc1 | 0.891 µM (active) | –
29 | COCCCn1nnnc1SCC(=O)N1CCCC1 | inactive | –
30 | O=C(c1ccncc1)N1CCC2(CC1)CN(c1cccc(-c3ccccc3)c1)C2 | 15.8 µM (active) | –
31 | COc1ccc(/C=N/n2cnc3c([nH]c4ccc(Br)cc43)c2=O)cc1CN1CCOCC1 | 12.6 µM (active) | –
32 | CN1CCCN([C@@H](c2ccccc2)c2ccc(Cl)cc2)CC1 | inactive | –
33 | COCCNC(=O)COC(=O)/C=C/c1cnc2ccccc2n1 | 7.08 µM (active) | –
34 | Cc1ccc(S(=O)(=O)c2cc(N3CCOCC3)nc(-c3ccccc3)n2)cc1 | 4.47 µM (active) | –
35 | Cc1ccccc1C(=O)N1CCN(c2ccc([N+](=O)[O-])c(NCc3ccco3)c2)CC1 | inactive | –
36 | CCN1CCN(C(=O)CCc2nc3ccccc3c(=O)[nH]2)CC1 | inactive | –
37 | CC[N+](CC)(CC)CC | inactive | –
38 | CN(C)Cc1ccccc1-c1nccc(NC2CC2)n1 | 1.58 µM (active) | –
39 | Cc1ccc(C(C)C)n1C(=O)OC(C)(C)C | – | 6.74% [at 11.4 µM] (inactive)
40 | COCC(=O)N1CCC2(CC1)CCN(C(=O)Nc1cccc(C#N)c1)CC2 | inactive | –
41 | Cc1cccc2c1OCC/C2=N\NC(=O)COc1ccccc1Cl | 0.891 µM (active) | –
42 | CC[C@H](C)N(C)C(=O)c1cc2ccccc2c(-c2ccccc2Cl)n1 | inactive | –
43 | O=C1C=C(Nc2nc(C(=O)O)cc(=O)[nH]2)c2ccccc2C1=O | – | -15.8% [at 2.29 µM] (inactive)
44 | O=C1C[C@@H](O)[C@@H](O)[C@H]2[C@@H]3C(=O)N(C4CCCCC4)C(=O)[C@@H]3CC[C@H]12 | – | 4% [at 11.4 µM] (inactive) and -9.85% [at 11.4 µM] (inactive) and 5.4% [at 11.4 µM] (inactive)
45 | O=C(c1cnccn1)N1CCC2(CC1)CN(c1ccccn1)C2 | inactive | –
46 | Cn1c(=O)c(-c2cccs2)nc2cnc(N3CCNCC3)nc21 | 10 µM (active) | –

Row | SMILES | AC50 | activity, negative = inhibition
47 | CCC/C=C(\CCC)C(NC(=O)c1cccs1)c1ccc(C(=O)OC)cc1 (configuration not stated) | 5.01 µM (active) | –
48 | O=C(NCCCN1CCOCC1)c1cc2c(s1)CSC2 | inactive | –
49 | O=C(COC(=O)c1cnccn1)NCc1ccccc1 | 22.4 µM (active) | –
50 | CC(C)Sc1cc(N2CCOCC2)nc(-c2ccc(Cl)cc2)n1 | 5.62 µM (active) | –
51 | O=C(/C=C\C=C/c1ccc2c(c1)OCO2)N1CCCCC1 | 3.16 µM (active) | –
52 | O=c1cnc2cnc(Oc3cccc(Cl)c3)nc2n1C1CC1 | 2.51 µM (active) | –
53 | COc1ccc2c(c1OC)C(=O)OC2[C@H]1c2c(cc3c(c2OC)OCO3)CCN1C (some centres not stated) | inactive | –
54 | C[C@H](N)CCCC(C)(C)O | inactive | –
55 | C=CCNCCOCCOc1ccc(C)cc1[N+](=O)[O-] | 0.794 µM (active) | –
56 | c1cc(NC2CC2)nc(-c2ccoc2)n1 | 0.251 µM (active) | –
57 | CCOC(=O)c1[nH]c2cc(OC)c(OC)cc2c1NC(=O)c1ccc2c(c1)OCO2 | 2.24 µM (active) | –
58 | Cc1cccc(C(=O)N/N=C/c2ccc(OCC(=O)N3CCCCC3)cc2)c1 | inactive | –
59 | Cc1ccc(-n2c(=O)c3sccc3n(CC(=O)NCc3ccco3)c2=O)cc1F | inactive | –
60 | COc1ccc(Cl)cc1C(=O)NCCc1ccc(S(=O)(=O)NC(=O)NC2CCCCC2)cc1 | inactive | –
61 | Fc1ccc(NC(=S)NCCc2ccccc2)c(F)c1F | 5.62 µM (active) | –
62 | COc1ccc2c(OC)c3ccoc3nc2c1OC | 0.0794 µM (active) | –
63 | CC(C)COCC1CC2(CC(C)(c3csc(N)n3)OC2=O)C(=O)O1 (configuration not stated) | inactive | –
64 | Cc1ccc(N2C(=O)CSC2c2cccnc2)cc1F (configuration not stated) | 15.8 µM (active) | –
65 | COc1ncc2ncc(=O)n(Cc3ccc(F)cc3)c2n1 | 12.6 µM (active) | –
66 | CC(C)CSC[C@@H]1O[C@H](n2cnc3c(N)nccc32)[C@H](O)[C@@H]1O | – | 3.41% [at 11.4 µM] (inactive)
67 | CCC(C)NC(=O)C1CCN(C(=O)c2ccccc2)CC1 (configuration not stated) | inactive | –
68 | Cc1ccc(S(=O)(=O)N(CC(=O)NCCC2=CCCCC2)Cc2ccccc2F)cc1 | inactive | –
69 | COc1ccc(-c2csc(NC(=O)Cn3nc(C)cc3C)n2)cc1 | 3.16 µM (active) | –

Row | SMILES | AC50 | activity, negative = inhibition
70 | COc1ccc(/C=C(\C#N)C(N)=O)c(OC)c1 | 1.58 µM (active) | –
71 | O=c1[nH][nH]c(C(F)(F)F)c1C=Nc1cccc(Cl)c1 | 12.6 µM (active) | –
72 | O=C(O)CN1CCN(Cc2ccccc2)C1=O | inactive | –
73 | O=C(Nc1ccccc1)OCc1cc(-c2ccc(Cl)cc2)on1 | 0.562 µM (active) | –
74 | O=C(O)C[C@H](Cc1ccccc1Cl)C(=O)O | – | -17.6% [at 11.4 µM] (inactive)
75 | CCOC(=O)n1c(=O)n(Cc2c(Cl)cccc2Cl)c2ccccc21 | 14.1 µM (active) | –
76 | COc1cccc(-c2nc(NCc3cnc(C)cn3)c3ccccc3n2)c1 | 0.398 µM (active) | –
77 | C=C1C(=O)O[C@@H]2[C@@H]1CC/C(C)=C\CC[C@@]1(C)O[C@H]21 | inactive | –
78 | COc1cccc(-c2nccc(N(C)Cc3ccco3)n2)c1 | 0.631 µM (active) | –
79 | CC1=NN(C(=O)c2ccncc2)C(=O)[C@@H]1N=Nc1ccc2ccccc2c1 | 0.158 µM (active) | –
80 | COc1ccccc1CNCc1cccs1 | 0.251 µM (active) | –
81 | Cc1ccc(NC(=O)NNC(=O)C2CC(c3cccnc3)=NO2)cc1 (configuration not stated) | inactive | –
82 | N[C@@H](Cc1cc(CP(=O)(O)O)cc(-c2ccccc2Cl)c1)C(=O)O | inactive | –
83 | CC1=C(CC(=O)O)c2cc(F)ccc2/C1=C\c1ccc(S(C)=O)cc1 (configuration not stated) | 3.98 µM (active) and 12.6 µM (active) | –
84 | CCOc1ccc(C(=O)CCC(=O)O)cc1 | inactive | –
85 | CC1(C)CCC=[N+]1[O-] | inactive | –
86 | CCCC[C@H](CC)CN1CN(C[C@@H](CC)CCCC)CC(C)(N)C1 | inactive | –
87 | CCOc1ccc(N2C(=O)CN=C2Nc2ccccc2Cl)cc1 | inactive | –
88 | COCCNC(=O)C1CCN(S(=O)(=O)N2CCC3(CC2)OCCO3)CC1 | inactive | –
89 | CCC/C=C(\CCC)C(NC(=O)c1ccc(C(F)(F)F)cc1)c1ccc(C(F)(F)F)cc1 (configuration not stated) | inactive | –
90 | O=c1[nH][nH]c(C(F)(F)F)c1C=Nc1ccccc1 | 4.47 µM (active) | –
91 | CC(C)NC(=O)N1CC2(CCN(C(=O)c3ccncc3)CC2)C1 | inactive | –
92 | CC(C)CO[C@H](c1ccc2c(c1)OCO2)[C@H](C)Br | 0.631 µM (active) | –

Source: PubChem BioAssay AID1851 (National Center for Advancing Translational Sciences (NCATS), 2009)
